The text below walks through data of PubChem BioAssay (Tox21).

Inconclusive results are not listed. Calls of active or inactive are those of the source. The call rests on the fitted dose curve; in most records, active means well fitted inhibition curve with a large enough effect in the signal ratio in the repeat runs (not every such curve was filed as active); inconclusive means weak or mixed curves, or effect the other way; inactive means no such curve, though single readings can be large or run the other way; the % refers to the signal ratio.

For the experiment, the target named is Glucocorticoid receptor (Homo sapiens) (UniProt P04150). Nature of the experiment: qHTS assay to identify small molecule antagonists of the glucocorticoid receptor (GR) signaling pathway (AID 720692). The following applies: GR-bla HeLa, beta-lactamase FRET ratio, dexamethasone-stimulated, 18 h; series mostly up to 58.5 µM. Put shortly: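 Quantitative HTS in antagonist format: HeLa cells expressing endogenous GR and a stably integrated GRE-bla reporter, stimulated with 5 nM dexamethasone (final) alongside test compounds for 18 h.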
Chain of Glucocorticoid receptor (Homo sapiens) (P04150 whole entry, looked up): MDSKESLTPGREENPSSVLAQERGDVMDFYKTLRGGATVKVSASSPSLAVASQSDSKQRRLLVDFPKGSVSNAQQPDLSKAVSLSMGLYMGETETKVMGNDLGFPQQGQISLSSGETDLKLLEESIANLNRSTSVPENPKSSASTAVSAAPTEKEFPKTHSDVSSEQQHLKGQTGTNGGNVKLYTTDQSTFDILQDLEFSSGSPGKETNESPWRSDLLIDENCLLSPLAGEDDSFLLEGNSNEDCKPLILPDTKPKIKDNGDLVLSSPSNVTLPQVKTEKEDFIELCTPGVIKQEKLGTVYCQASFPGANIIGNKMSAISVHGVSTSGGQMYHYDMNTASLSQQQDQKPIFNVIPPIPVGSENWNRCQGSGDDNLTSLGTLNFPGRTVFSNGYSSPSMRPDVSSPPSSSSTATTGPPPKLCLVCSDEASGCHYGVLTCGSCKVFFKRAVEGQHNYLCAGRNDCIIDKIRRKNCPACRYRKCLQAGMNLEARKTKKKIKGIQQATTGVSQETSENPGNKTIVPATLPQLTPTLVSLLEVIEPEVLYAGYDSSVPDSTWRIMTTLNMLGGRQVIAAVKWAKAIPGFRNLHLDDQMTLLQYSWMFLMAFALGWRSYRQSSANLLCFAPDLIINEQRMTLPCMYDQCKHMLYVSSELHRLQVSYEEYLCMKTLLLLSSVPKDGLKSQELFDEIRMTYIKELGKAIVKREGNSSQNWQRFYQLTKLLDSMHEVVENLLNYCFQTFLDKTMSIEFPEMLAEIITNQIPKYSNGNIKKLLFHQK
For the compound `CC(C)COC(=O)COc1ccc(Cl)cc1Cl`, the result was inactive.

Consider `O=c1[nH]c(=O)c2[nH]c(=O)[nH]c2[nH]1`, for which the result was inactive.

For `Cc1cc(C)cc([N+](=O)[O-])c1`, the outcome was inactive.

Consider `CCCCOC(=O)C(C)OC(=O)CCC` (stereo not given), for which the result was inactive.

Regarding `CC1=NN(c2ccc(S(=O)(=O)O)cc2)C(=O)C1N=Nc1ccccc1` (stereo not given), the result was inactive.

For `O=C(O)c1ccccc1C(=O)Nc1ccc(S(=O)(=O)Nc2nccs2)cc1`, the result was inactive.

Regarding `FC(F)(F)/C(=N\OCC1OCCO1)c1ccc(Cl)cc1`, the result was inactive.

For `CCOC(=O)CC#N`, the result was inactive.

In the case of `COc1cc(C=O)ccc1OC(=O)C(C)C`, the result was inactive.

In the case of `CCCOC(=O)CCCCC(=O)OCCC`, the outcome was inactive.

For the compound `C[C@H]1O[C@H](O[C@H]2[C@H](O)[C@@H](O)[C@@H](O[C@H]3[C@H](O)[C@@H](O)[C@H](O)O[C@@H]3CO)O[C@@H]2CO)[C@H](O)[C@@H](O)[C@@H]1N[C@H]1C=C(CO)[C@@H](O)[C@H](O)[C@H]1O`, the outcome was inactive.

Regarding `O=S(=O)(O)CCO`, the outcome was inactive.

For the compound `NCCc1ccn[nH]1`, the outcome was inactive.

Take `CCCCC(CC)C(=O)OC(C)C` (stereo not given): the outcome was inactive.

Regarding `CCC(=O)c1ccc(O)cc1`, the result was inactive.

As to `CCCCCCCCC(=O)OCC`, the outcome was inactive.

Take `CCCCC/C=C/CC(=O)OC`: the result was inactive.

Regarding `C=CCOc1cc(Cl)ccc1C(=O)NCCN(CC)CC`, the outcome was inactive.

On to `CCCCCC1Nc2cc(C(F)(F)F)c(S(N)(=O)=O)cc2S(=O)(=O)N1` (stereo not given), for which the result was inactive.

Turning to `CCc1nccnc1C`, the result was inactive.

Turning to `Cc1ccccc1C(=O)N1CC/C(=N\OS(=O)(=O)O)c2ccc(Cl)cc21`, the result was inactive.

Consider `CO/N=C(/C(=O)N[C@@H]1C(=O)N2C(C(=O)O)=C(Cn3nnc(C)n3)CS[C@H]12)c1csc(N)n1`, for which the result was inactive.

For `Cc1nc(C)nc(N2C[C@@H](C)N(c3ccnc([C@@H](C)O)n3)[C@@H](C)C2)n1`, the outcome was inactive.

Turning to `O=C(COCCOCCOCC(=O)Nc1c(I)cc(I)c(C(=O)O)c1I)Nc1c(I)cc(I)c(C(=O)O)c1I`, the outcome was inactive.

For the compound `C=C[Si](C)(C)O[Si](C)(C)C=C`, the result was inactive.
